Bioassay records deposited in PubChem by National Center for Advancing Translational Sciences (NCATS).
TDP1 cell noCPT: qHTS for Inhibitors of human tyrosyl-DNA phosphodiesterase 1 (TDP1): qHTS in cells in absence of CPT. DT40 Tdp1-/- hTDP1 cells, no CPT, ATP luminescence, 48 h. Potency, µM (doses to about 46.2 µM), for the others: at the top dose activity change, negative = growth inhibition, actives largely listed as inhibitors. 420,000 compounds, 15% hits; also: % is scaled to controls: 0 for no effect and ±100 for the full control effect; nearly all actives have a fitted effect of over 55% in size
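Seeded 400 DT40-hTDP1 cells/well (vehicle DMSO, no 20 nM CPT); pinned compounds; ≥48 hr at 37 °C; CellTiter-Glo luminescence as viability measure.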
S2 tox: cell viability loss in ATXN counter-screen. 400,000 compounds, 0.49% hits. Potency, µM (titrated, usually from 56.7 µM), actives largely listed as cytotoxic. AID 651635. S2 cells (HEK-293 line with an ATXN2-luciferase reporter) viability, CellTiter-Fluor protease fluorescence, 24 h; also: nearly all actives have a fitted effect of over 40% in size
TGFb inhibitor: TGF-b pathway inhibition | HepG2 CAGA-GFP TGF-b/SMAD3 reporter, GFP fluorescence, 18 h; TGF-beta stimulated, 500 pg/mL final | Potency, µM (highest dose often 46.1 µM), for the others: at the highest dose activity, negative = inhibition, actives largely listed as inhibitors | 410,000 compounds, 1.2% hits; also: % is scaled to controls: 0 for no effect and ±100 for the full control effect; nearly all actives have a fitted effect of over 65% in size
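Inhibition was scored as loss of TGF-beta-induced (500 pg/mL final, 18 hours, 37 degrees C) GFP in HEPG2 cells carrying a CAGA-GFP reporter, in DMEM with 1% FBS. Well GFP was summed per cell; Activity was normalised to unstimulated and stimulated DMSO wells, then concentration-response fitting.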
HepG2 viability: kills HepG2 cells in TGF-b inhibitor counter-screen | HepG2 CAGA-GFP viability, ATP luminescence, 18 h | Potency, µM (highest dose often 46.1 µM), inactives show at the highest dose activity change, negative = cytotoxicity, actives largely listed as cytotoxic | 410,000 compounds, 0.76% hits | AID 588856
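CellTiter-Glo luminescence gave cytotoxicity after 18 hours at 37 degrees C. The cells were HepG2 CAGA-GFP in 1% FBS DMEM, stimulated with 500 pg/mL TGF-beta after compound addition. %Activity was normalised to no-cell wells (complete cell-killing) and DMSO (no toxicity), and curves were fitted and classified.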
TDP1 cell CPT: growth inhibition of DT40 Tdp1-/-;hTDP1 cells with camptothecin (screen for TDP1 inhibitors); chicken DT40 Tdp1-/-;hTDP1 cells + 20 nM CPT, ATP luminescence, 48 h; AID 686979; Potency, µM (highest dose often 46.2 µM), inactives show top-dose activity change, negative = growth inhibition, usual class: inhibitors; 420,000 compounds, 12% hits; also: % is scaled to controls: 0 for no effect and ±100 for the full control effect; nearly all actives have a fitted effect of over 55% in size
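Chicken DT40 Tdp1-/- cells stably complemented with human TDP1 were seeded at 400 cells/well in medium containing 20 nM camptothecin, exposed to pin-transferred compounds, and grown at 37 °C for at least 48 hr. Viability was read as ATP luminescence.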
ATXN2 expr inh: reduces ATXN2 reporter expression in HEK-293 cells. HEK-293 ATXN2-luciferase reporter, luminescence, 24 h. Potency, µM (doses to about 57 µM), for the others: at the top dose activity change, negative = inhibition, most hits filed as inhibitors. 360,000 compounds, 0.72% hits; also: % is scaled to controls: 0 for no effect and ±100 for the full control effect; nearly all actives have a fitted effect of over 55% in size
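qHTS (up to 57 uM final) was run with 24 h compound exposure of reporter cells at 37 °C. Each well was multiplexed: SteadyGlo luminescence measured ATXN2-luciferase expression after a fluorogenic Gly-Phe-AFC viability readout (25 uM final).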
* = called active by the depositor; i = inactive; ? = inconclusive; . = not tested or not shown; [ ] = dose if it differs, or a comment. Sampled rows, rich in hits. Any-hit rate of the full collection: about 17%. Calls follow the shape of the dose curve; as a rule, active = well fitted curve in the direction sought with a large enough effect; inconclusive = small, poorly fitted or top-dose-only effect, or another doubt; inactive = no such curve, though single readings can be large; an effect the other way counts as inactive or inconclusive. Potency is read from the fitted curve at half-maximal effect.

SMILES | TDP1 cell noCPT | S2 tox | TGFb inhibitor | HepG2 viability | TDP1 cell CPT | ATXN2 expr inh
O=C(NCC(c1ccco1)N1CCc2ccccc2C1)c1ccc(Cl)cc1 (centres undefined) | ? | i | -12% | -2% | ? | 0%
Oc1ccc(N2CCN(C(=S)NCCc3ccccc3)CC2)cc1 | 8.2µM* | i | 9% | 5% | 6.5µM* | ?
CC(C)CNC(=O)c1cccc(NC(=O)c2ccc3c(c2)C(=O)N(C)C3=O)c1 | -15% | ? | -4% | -2% | -9% | .
Cc1c(C(=O)N(C)Cc2cccc(F)c2)oc2c(Cl)cccc12 | ? | i | 5% | 2% | ? | 3%
Cc1nn(Cc2ccccc2Cl)c(Cl)c1/C=C/C(=O)OCC(=O)NC1CCS(=O)(=O)C1 (centres undefined) | -26% | . | -26% | 11% | 21% | -24%
COC(=O)CC1COc2ccccc2N1C(=O)c1ccc(C(C)(C)C)cc1 (centres undefined) | ? | i | 3% | -43% | ? | -10%
CC(/C=C/c1ccccc1)=N\NC(N)=S | 21µM* | i | ? | -10% | 18µM* | 23%
O=C(CCc1ccccn1)NC1CCCc2c1cnn2-c1ccc(F)cc1F (centres undefined) | ? | i | ? | -16% | -25% | .
COc1ccc(CN2C[C@H](Sc3nc4ccccc4[nH]3)C[C@H]2C(=O)N2CCCN(C)CC2)cc1C | -16% | ? | . | . | 3%[9.04 µM] | .
CC(C)c1ccccc1-n1c(SCC(=O)N2CCN(c3ccccc3)CC2)nnc1-c1cccnc1 | 23µM* | i | 0% | -3% | 16µM* | -10%
CSc1ccc(CCNC(=O)c2cc3c(-c4ccccc4F)nn(C)c3s2)cc1 | ? | i | 1% | -16% | ? | -7%
O=C(OC1Cn2c(=O)ccc(=O)n2C1)c1ccc([N+](=O)[O-])cc1 | -30% | i | 3% | 6% | -7% | -5%
CCC(C(=O)NC(C)(C)C)N(C(=O)Cn1nnc(-c2ccccc2F)n1)c1cccc2c1CCCC2 (centres undefined) | 18µM* | i | -9% | -9% | ? | -1%
O=C(Nc1ccccc1N1CCCC1)c1cc(S(=O)(=O)N2CCOCC2)ccc1Cl | ? | i | 0% | -3% | ? | 13%
O=[N+]([O-])c1ncn(Cc2c(Cl)cccc2Cl)n1 | ? | i | -2% | -7% | 18µM* | -4%
Cc1ccc(Cn2c(C3CCCN3c3nc(-c4cc(Cl)c(N)c(Cl)c4)cs3)nc3cc(C(=O)NCCCO)ccc32)cc1 (centres undefined) | -28% | ? | ? | 3% | ? | -22%
O=C(CCCCn1c(=O)c2ccccc2n(Cc2ccccc2F)c1=O)NC1CCN(Cc2ccccc2)CC1 | 16µM* | ? | -13% | 0% | ? | ?
CCOc1ccc(CSCCNC(=S)Nc2ccccc2)cc1 | 23µM* | i | -26% | -6% | 23µM* | -16%
COc1cc(/C=C/C(=O)OCC(=O)Nc2ccc(C)c(S(=O)(=O)N3CCCCC3)c2)ccc1O | 26µM* | i | -18% | 7% | ? | 2%
O=C(Oc1c(CN2CCOCC2)cc(Cl)c2cccnc12)c1ccc(F)cc1 | 5.2µM* | ? | ? | -39% | 4.6µM* | ?
CN(c1ccccc1)C1CCCCC1NS(=O)(=O)c1ccc(Cl)cc1 (centres undefined) | 23µM* | ? | 11µM* | -83% | ? | .
O=c1/c(=C/c2ccco2)sc2nc(-c3ccccc3Br)nn12 | -10% | i | 1% | -2% | 1% | 1%
COc1ccc(NC(=O)Cn2c(=O)c3cccn3c3ccccc32)cc1 | -27% | . | 0% | -13% | ? | .
Cc1nccn1CCCNCc1c(C(=O)N2CCCCCCC2)nc2ccc(Cl)cn12 | -19% | i | 41% | 11% | 0% | 5%
Cc1cccc(C)c1NC(=O)C(=O)NCc1ccccn1 | -17% | i | -24% | -4% | 4% | 1%
SMILES | TDP1 cell noCPT | S2 tox | TGFb inhibitor | HepG2 viability | TDP1 cell CPT | ATXN2 expr inh
COc1ccc(S(=O)(=O)N2CCN(C(=O)C3CC3)CC2)cc1Br | -10% | i | -1% | 6% | -16% | -11%
COc1cccc(C2c3c(-c4cc(Cl)c(C)cc4O)n[nH]c3C(=O)N2Cc2cccnc2)c1 (centres undefined) | 16µM* | ? | -9% | 12% | ? | 1%
C=CCn1c(C)cc(C(=O)Cn2c(C(C)O)nc3ccccc32)c1C (centres undefined) | 9.2µM* | i | -5% | -15% | 21µM* | -14%
COc1ccc(C(=O)c2cn(Cc3cccc(C)c3)c3cc4c(cc3c2=O)OCO4)cc1 | 26µM* | ? | -5% | 9% | 16µM* | 4%
COc1ccccc1NC(=O)Cc1cccc2ccccc12 | ? | i | 4% | -10% | ? | 7%
CCC(=O)N1CCC1(C)C(=O)Nc1ccc2c(c1)OCO2 (centres undefined) | -3% | i | 14µM* | -16% | 2% | 9%
Cc1ccc(CNC(=O)c2ccc3c(c2)N(Cc2ccccc2Cl)C(=O)CS3)cc1 | ? | ? | 8% | 5% | ? | -5%
CN(C)c1nc(OCCNC(=O)COc2ccc(Cl)cc2Cl)nc(N(C)C)n1 | 8.2µM* | i | -1% | -15% | 7.3µM* | -3%
O=C(NCC(c1cccs1)S(=O)(=O)c1cccs1)c1ccc(Cl)cc1 (centres undefined) | 18µM* | ? | -21% | -17% | ? | -25%
CCc1ccc(-c2cc(C)no2)cc1S(=O)(=O)N1CCN(c2cccc(Cl)c2)CC1 | 0.65µM* | . | -12% | 5% | 1µM* | .
CC(C)=CCC[C@H](C)C[C@@H]1CC2=C(C(=O)OC(C)(C)O2)[C@@H](c2ccc(F)cc2)O1 | 16µM* | i | . | . | ? | -15%
CCN(C[C@H]1N[C@@](CC)(C(=O)OC)[C@H]2C(=O)N(Cc3ccccc3)C(=O)[C@@H]12)S(=O)(=O)c1ccc(-c2ccccc2)cc1 | ? | i | 4% | -14% | ? | -7%
CCOC(=O)c1nnc2cc(C)nn2c1C | -2% | i | -15% | -10% | 8% | .
CCN1CCc2c(sc(NC(=O)CSc3ccccc3)c2-c2nc3ccccc3s2)C1 | ? | . | 206% | -51% | ? | .
